Our source for the Percent Effect values is ChEMBL document CHEMBL3988442, “University of Dundee, Small-Polar-MMV Screening Library” (2021).

Holding throughout (set-up): scale not given: direction of the effect not stated beside the values
Assay [1] deals with Protein translocase subunit SecA (Escherichia coli (strain K12)) (UniProt P10408). The assay is described as follows: Assay to Identify E. coli SecA ATPase Inhibitors. The following applies: 30 µM. The class given is functional.
In assay [2] the target is T1, Ubiquitin-activating enzyme e1, putative (Leishmania donovani (strain BPK282A1)) (UniProt E9BSI1).
T1 sequence (whole entry): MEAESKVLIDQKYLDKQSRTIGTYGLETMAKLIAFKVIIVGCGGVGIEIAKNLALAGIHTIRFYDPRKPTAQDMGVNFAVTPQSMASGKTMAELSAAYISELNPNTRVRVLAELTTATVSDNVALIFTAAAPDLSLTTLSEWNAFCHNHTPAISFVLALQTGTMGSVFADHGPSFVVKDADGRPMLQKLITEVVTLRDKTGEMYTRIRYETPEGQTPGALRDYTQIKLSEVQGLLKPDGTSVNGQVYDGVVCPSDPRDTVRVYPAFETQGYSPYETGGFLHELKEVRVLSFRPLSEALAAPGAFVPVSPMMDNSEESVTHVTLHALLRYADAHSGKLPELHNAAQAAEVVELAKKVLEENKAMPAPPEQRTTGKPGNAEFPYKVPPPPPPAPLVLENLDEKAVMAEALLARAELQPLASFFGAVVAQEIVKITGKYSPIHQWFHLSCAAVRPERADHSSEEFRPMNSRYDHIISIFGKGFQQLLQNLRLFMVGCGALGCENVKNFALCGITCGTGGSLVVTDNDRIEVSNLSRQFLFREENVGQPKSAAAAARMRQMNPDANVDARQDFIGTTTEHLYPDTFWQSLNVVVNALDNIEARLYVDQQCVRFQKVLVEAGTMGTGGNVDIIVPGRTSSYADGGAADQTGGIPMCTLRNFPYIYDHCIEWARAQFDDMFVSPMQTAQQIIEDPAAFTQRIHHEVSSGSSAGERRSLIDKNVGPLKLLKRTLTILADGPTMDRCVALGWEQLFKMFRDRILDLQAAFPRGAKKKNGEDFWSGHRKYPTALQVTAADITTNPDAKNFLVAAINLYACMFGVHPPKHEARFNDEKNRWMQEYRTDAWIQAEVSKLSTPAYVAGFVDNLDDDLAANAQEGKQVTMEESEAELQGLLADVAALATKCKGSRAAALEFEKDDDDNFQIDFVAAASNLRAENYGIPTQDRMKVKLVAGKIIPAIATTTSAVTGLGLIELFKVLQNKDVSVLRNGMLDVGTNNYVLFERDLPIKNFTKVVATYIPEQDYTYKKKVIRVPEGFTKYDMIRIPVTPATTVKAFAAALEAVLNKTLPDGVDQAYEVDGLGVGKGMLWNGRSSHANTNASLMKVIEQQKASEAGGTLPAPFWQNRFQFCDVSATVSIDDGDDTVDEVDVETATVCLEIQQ
The assay is described as follows: Leishmania donovani Ubiquitin Activating Enzyme (LdE1). Type of assay: functional. The following applies: 30 µM.

The target of assay [3] is AMP-activated protein kinase, AMPK (Homo sapiens) (UniProt P54646+O43741+P54619+Q9UGJ0+Q9Y478+Q13131+Q9UGI9). The experiment in a line: AMP-dependent Kinase enzyme assay. An in vitro enzyme assay that detects ADP turnover that is directly proportional to AMPK activity. This uses naive AMPK that is activated during the assay with MK-8722. The class given is functional. The following applies: 30 µM.

In assay [4] the target is Sialic acid-binding Ig-like lectin 9 (Homo sapiens) (UniProt Q9Y336). The assay is described as follows: Hs-Siglec9 ALPHAscreen SOP 20170721. The settings on record: 10 µM.
Chain of Sialic acid-binding Ig-like lectin 9 (Homo sapiens) (Q9Y336 whole entry): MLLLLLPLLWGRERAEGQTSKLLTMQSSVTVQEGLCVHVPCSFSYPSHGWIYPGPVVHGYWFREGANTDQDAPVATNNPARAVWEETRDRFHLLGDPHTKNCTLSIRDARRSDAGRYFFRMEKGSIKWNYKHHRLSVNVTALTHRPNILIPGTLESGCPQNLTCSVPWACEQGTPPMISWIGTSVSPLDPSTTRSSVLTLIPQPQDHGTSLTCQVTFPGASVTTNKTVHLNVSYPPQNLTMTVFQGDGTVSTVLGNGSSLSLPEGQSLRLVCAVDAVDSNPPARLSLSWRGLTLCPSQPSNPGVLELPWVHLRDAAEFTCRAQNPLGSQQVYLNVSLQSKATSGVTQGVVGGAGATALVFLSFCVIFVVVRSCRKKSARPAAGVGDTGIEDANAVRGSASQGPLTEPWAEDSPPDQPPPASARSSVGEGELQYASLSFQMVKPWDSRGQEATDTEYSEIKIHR
The subject of another assay is Trypanosoma cruzi. The assay is described as follows: Trypanosoma cruzi phosphomannomutase and mannose-1-phosphate guanylyltransferase assay. The class given is functional. The following applies: 10 µM.
In assay [5] the target is T2, Arginase-2, mitochondrial (Homo sapiens) (UniProt P78540).
T2 sequence (whole entry): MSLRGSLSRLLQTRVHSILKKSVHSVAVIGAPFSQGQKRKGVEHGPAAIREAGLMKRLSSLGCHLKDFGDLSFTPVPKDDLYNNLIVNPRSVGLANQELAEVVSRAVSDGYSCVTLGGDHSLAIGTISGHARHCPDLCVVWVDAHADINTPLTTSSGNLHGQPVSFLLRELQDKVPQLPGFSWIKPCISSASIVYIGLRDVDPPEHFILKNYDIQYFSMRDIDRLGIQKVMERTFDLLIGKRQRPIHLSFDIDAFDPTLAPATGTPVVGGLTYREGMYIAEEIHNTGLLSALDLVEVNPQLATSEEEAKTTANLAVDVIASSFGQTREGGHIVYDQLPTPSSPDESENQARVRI
The experiment in a line: in vitro enzyme assay to detect the production of urea directly proportional to the activity of Arginase II. Further: in the data most compounds retested in dose-response had high values. Type of assay: functional. The following applies: 33.3 µM.

Assay [6] deals with T3, Proteasome subunit beta (Trypanosoma cruzi) (UniProt O96673).
T3 sequence (whole entry): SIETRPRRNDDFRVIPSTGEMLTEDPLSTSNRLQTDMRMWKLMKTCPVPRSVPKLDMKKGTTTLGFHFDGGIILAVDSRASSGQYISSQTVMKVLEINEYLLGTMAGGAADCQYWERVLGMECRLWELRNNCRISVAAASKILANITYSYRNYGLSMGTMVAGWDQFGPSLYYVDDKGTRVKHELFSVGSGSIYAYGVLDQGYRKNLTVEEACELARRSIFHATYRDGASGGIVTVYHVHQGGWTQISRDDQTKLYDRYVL
The experiment in a line: Trypanosoma cruzi proteasome chymotrypsin-like activity (TcProtChymo) assay. Further: in the data most compounds retested in dose-response had high values. Type of assay: functional. The settings on record: 9.37 µM.

The species named for a further assay is Homo sapiens. The experiment in a line: To identify inhibition of the IFN signalling (Jak-Stat) pathway via expression of an eGFP reporter gene under the control of an IFN-stimulated response element (ISRE) containing MxA promoter. Type of assay: functional. The settings on record: 30 µM. (Reporter assays use an easily measured gene product as a stand-in for the process of interest.)

Assay [7] deals with T4, Tyrosyl-tRNA synthetase, putative (Trypanosoma cruzi (strain CL Brener)) (UniProt Q4DSP6).
T4 sequence (whole entry): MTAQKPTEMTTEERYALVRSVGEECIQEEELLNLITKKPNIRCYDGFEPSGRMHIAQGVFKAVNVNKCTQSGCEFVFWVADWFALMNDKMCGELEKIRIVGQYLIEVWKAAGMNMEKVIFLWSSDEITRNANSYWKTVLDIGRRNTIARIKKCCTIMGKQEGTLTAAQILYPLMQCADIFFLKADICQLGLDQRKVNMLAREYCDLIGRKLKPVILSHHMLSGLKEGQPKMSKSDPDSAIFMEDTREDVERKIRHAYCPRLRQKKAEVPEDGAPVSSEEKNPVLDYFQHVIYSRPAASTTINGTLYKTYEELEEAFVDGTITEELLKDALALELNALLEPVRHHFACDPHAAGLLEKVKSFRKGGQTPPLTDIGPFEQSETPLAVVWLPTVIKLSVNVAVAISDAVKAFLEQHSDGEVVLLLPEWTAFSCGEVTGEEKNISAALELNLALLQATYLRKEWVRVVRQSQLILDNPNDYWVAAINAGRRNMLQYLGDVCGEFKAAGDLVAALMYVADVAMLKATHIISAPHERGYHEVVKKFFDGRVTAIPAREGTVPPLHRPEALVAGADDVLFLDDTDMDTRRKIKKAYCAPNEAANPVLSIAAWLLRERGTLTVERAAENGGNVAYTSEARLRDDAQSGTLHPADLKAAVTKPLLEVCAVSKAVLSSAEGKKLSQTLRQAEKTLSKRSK
The experiment in a line: Trypanosoma cruzi tyrosyl tRNA synthetase (TcYRS) _High Tyrosine SOP. Further: in the data most compounds retested in dose-response had high values. Type of assay: functional. The following applies: 30 µM.

The target in assay [8] is T4, Tyrosyl-tRNA synthetase, putative (Trypanosoma cruzi (strain CL Brener)). The assay is described as follows: Trypanosoma cruzi tyrosyl tRNA synthetase (TcYRS) SOP. The class given is functional. The settings on record: 30 µM.
The target of assay [9] is Chromo domain-containing protein 1 (Saccharomyces cerevisiae (strain ATCC 204508 / S288c) (Baker's yeast)) (UniProt P32657). The experiment in a line: ScCHD-1 Enzyme Inhibition Assay. Further: in the data most compounds retested in dose-response had high values. The class given is functional. The settings on record: 30 µM.
Chain of Chromo domain-containing protein 1 (Saccharomyces cerevisiae (strain ATCC 204508 / S288c) (Baker's yeast)) (P32657 whole entry, the tested form may be a part): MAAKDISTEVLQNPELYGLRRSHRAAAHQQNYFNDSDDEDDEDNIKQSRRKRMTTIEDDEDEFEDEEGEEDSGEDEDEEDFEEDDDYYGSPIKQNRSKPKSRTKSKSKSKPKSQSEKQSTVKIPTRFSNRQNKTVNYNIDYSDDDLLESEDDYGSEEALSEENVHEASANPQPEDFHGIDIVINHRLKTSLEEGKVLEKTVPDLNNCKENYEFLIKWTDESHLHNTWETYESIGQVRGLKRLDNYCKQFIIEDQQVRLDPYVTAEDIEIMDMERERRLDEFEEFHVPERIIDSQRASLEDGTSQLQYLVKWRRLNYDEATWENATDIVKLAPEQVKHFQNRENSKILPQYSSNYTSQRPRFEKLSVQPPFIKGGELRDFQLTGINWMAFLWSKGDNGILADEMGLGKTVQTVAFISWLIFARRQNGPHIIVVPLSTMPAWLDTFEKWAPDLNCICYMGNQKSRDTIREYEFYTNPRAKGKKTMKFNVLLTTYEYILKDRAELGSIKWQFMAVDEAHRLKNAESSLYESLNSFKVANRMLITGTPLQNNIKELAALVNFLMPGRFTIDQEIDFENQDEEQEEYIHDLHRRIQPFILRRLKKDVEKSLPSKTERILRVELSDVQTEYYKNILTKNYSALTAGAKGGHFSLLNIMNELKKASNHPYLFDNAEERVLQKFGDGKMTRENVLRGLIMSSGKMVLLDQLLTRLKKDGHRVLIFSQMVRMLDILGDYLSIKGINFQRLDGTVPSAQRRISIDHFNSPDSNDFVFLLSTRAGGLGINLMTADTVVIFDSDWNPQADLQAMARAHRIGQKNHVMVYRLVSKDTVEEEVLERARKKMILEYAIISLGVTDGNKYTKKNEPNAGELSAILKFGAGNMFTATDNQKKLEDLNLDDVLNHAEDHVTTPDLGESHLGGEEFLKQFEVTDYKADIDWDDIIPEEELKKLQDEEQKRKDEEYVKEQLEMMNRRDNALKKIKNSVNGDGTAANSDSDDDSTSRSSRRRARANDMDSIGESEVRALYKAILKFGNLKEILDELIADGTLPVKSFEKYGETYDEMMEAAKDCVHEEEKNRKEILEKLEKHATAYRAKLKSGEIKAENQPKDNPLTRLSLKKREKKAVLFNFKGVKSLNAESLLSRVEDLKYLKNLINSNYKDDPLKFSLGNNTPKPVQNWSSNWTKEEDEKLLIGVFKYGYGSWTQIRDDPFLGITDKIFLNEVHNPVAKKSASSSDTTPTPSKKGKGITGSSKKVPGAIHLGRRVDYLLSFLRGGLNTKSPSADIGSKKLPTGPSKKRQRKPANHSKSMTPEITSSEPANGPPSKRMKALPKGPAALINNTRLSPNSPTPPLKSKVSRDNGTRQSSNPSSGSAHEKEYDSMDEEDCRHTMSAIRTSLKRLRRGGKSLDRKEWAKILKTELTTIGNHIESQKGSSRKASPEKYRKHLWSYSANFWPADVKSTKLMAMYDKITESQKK

Molecules are shown by their SMILES. For some of these results: Potency and affinity values are given separately.

Chain of Protein translocase subunit SecA (Escherichia coli (strain K12)) (P10408 whole entry): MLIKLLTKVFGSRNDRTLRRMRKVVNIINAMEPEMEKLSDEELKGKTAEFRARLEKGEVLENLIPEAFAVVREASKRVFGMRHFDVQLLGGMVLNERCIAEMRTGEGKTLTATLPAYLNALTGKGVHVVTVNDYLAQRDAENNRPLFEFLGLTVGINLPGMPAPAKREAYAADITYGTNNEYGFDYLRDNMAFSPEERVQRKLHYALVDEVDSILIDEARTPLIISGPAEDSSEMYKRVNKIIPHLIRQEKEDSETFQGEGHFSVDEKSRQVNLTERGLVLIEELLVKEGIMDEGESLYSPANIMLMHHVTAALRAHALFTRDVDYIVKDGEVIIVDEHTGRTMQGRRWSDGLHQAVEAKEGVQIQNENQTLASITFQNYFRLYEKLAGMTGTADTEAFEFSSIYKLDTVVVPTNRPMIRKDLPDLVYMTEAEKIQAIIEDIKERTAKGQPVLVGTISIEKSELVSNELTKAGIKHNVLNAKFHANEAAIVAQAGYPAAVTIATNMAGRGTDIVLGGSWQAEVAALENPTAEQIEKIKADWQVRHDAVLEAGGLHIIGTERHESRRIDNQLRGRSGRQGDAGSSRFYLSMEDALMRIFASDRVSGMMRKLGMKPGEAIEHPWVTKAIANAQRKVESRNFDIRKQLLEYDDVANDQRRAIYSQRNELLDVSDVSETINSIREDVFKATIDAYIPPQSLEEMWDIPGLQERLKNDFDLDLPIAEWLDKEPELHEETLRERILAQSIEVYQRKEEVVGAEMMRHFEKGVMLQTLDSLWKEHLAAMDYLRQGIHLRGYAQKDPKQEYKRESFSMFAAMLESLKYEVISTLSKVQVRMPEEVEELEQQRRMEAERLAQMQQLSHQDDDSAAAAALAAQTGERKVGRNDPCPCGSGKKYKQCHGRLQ

Consider `O=C(Nc1ccc(CCN2CCC(O)CC2)cc1)C1CCOCC1`, for which the Percent Effect in [1] was -1.94%; in [2] it was 2.7%; in assay [3] it was -6.78%; in assay [4] it was 11.5%; with Trypanosoma cruzi it was 4.18%; in [5], -1.66%. Besides, the Percent Effect in assay [6] is 1.98%; in the assay filed under Homo sapiens, 3.22%; in [7] it was 5.94%; in assay [8], 11%; in assay [9], -3.93%.
For the compound `NC(=O)c1cc(C2CCCN(C(=O)CCc3cscn3)C2)n[nH]1` (stereo unspecified), the Percent Effect in [1] is -1.95%; in [2], 0%; in assay [3] it was 9.04%; in assay [4], 3.83%; with Trypanosoma cruzi, 1.69%; in assay [5], -0.356%. Besides, the Percent Effect in assay [6] is 1.86%; in the assay listed under Homo sapiens, 8.48%; in assay [7] it was 2.91%; in assay [8] it was 2.44%; in [9], -5.18%.
With `CC(C)C(C(=O)N1CCN(Cc2ccncc2)CC1)n1cncn1` (stereo unspecified), the Percent Effect in assay [1] was -4.08%; in assay [2], 7.79%; in assay [3], 4.2%; in [4] it was 5.43%; with Trypanosoma cruzi it was 0.0983%; in [5] it was -11%. In addition, the Percent Effect in assay [6] was 3.83%; in the assay filed under Homo sapiens, -1.24%; in assay [7] it was 3.23%; in [8], 11.1%; in assay [9], 2.61%.
Turning to `O=C(CNC(=O)N1CCc2c([nH]c3ccc(Cl)cc23)C1)N1CCOCC1`, the Percent Effect in assay [1] is -8.87%; in assay [2] it was -4%; in assay [3], 11.7%; in [4], -3.55%; with Trypanosoma cruzi, -2.55%; in assay [5] it was -20.2%. Moreover, the Percent Effect in [6] was 10.5%; in the assay filed under Homo sapiens, 7.25%; in assay [7], -3.17%; in assay [8] it was -5.13%; in assay [9], -12.6%.
On to `O=C(CCCOc1ccc(F)cc1)N1CCCC(n2cccn2)C1` (stereo unspecified), for which the Percent Effect is -2.63% in [1]; 13% in assay [2]; 4.56% in assay [3]; 2.38% in assay [4]; -3.82% in the assay on Trypanosoma cruzi; 2.74% in [5]. The Percent Effect is 6.71% in assay [6]; 15.8% in the assay filed under Homo sapiens; 2.86% in assay [7]; 11.8% in assay [8]; -14.5% in assay [9].
For the compound `Cc1cnn(CC2CN(Cc3nc4ccccc4nc3C)CCO2)c1` (stereo unspecified), the Percent Effect is -4.61% in assay [1]; 2.6% in [2]; -4.31% in [3]; -1.3% in [4]; 6.56% in the assay on Trypanosoma cruzi; -4% in assay [5]. Moreover, the Percent Effect in assay [6] was 7.52%; in the assay filed under Homo sapiens it was -8.59%; in assay [7], 9.52%; in assay [8] it was 14.1%; in [9], -22.4%.
As to `CC(=O)N1CCCCC1c1cc(CO)[nH]n1` (stereo unspecified), the Percent Effect is -1.55% in assay [1]; 1.35% in assay [2]; 7% in assay [3]; 5.31% in [4]; 1.78% with Trypanosoma cruzi; 2.09% in assay [5]. Also, the Percent Effect in [6] stood at 12.3%; in the assay filed under Homo sapiens it was 10.5%; in [7] it was 3.23%; in [8] it was 6.49%; in assay [9], 9.52%.
Regarding `O=C1[C@H]2CC[C@H](CN(S(=O)(=O)c3ccccc3)C2)N1Cc1cscn1`, the Percent Effect in assay [1] is -9.05%; in assay [2], 5.48%; in assay [3], 3.4%; in assay [4] it was -0.832%; in the assay with Trypanosoma cruzi, -1.59%; in [5] it was -2.4%. For the same compound, the Percent Effect in [6] was -4.02%; in the assay filed under Homo sapiens, 27.2%; in assay [7], -1.04%; in assay [8], -1.24%; in assay [9], 2.37%.
`Cc1noc(C2CCN(C(=O)c3c(C)noc3C)CC2)n1`: the Percent Effect was -3.97% in [1]; 10.8% in [2]; -5.85% in assay [3]; 7.55% in [4]; 1.47% in the assay on Trypanosoma cruzi; 0.248% in assay [5]. The Percent Effect in [6] was 11.9%; in the assay listed under Homo sapiens, -25.3%; in [7] it was 6.45%; in assay [8], 13.6%; in [9], -4.31%.
With `COC(=O)c1ccc2ccn(CC3CCCO3)c(=O)c2c1` (stereo unspecified), the Percent Effect in assay [1] was -0.0971%; in [2] it was 5.48%; in assay [3], -14.6%; in [4] it was 5.25%; in the assay on Trypanosoma cruzi, 0.979%; in [5] it was 12.3%. Further, the Percent Effect in assay [6] is 16.3%; in the assay listed under Homo sapiens, 6.29%; in assay [7], 4.3%; in assay [8] it was 10%; in assay [9], 78.9%.
For `c1ccc(-n2nnnc2CN2CCCC(Cn3cncn3)C2)cc1` (stereo unspecified), the Percent Effect in assay [1] was -1.71%; in assay [2] it was 6.33%; in assay [3], 5.51%; in [4], 4.14%; in the assay with Trypanosoma cruzi it was -5.03%; in assay [5] it was 0.645%. Besides, the Percent Effect in assay [6] is 9.61%; in the assay listed under Homo sapiens it was 4.63%; in assay [7] it was 3.12%; in assay [8], 10.1%; in assay [9], -17.9%.
